{
  "source": "PubChem BioAssay AID1532",
  "about": "(PCMD, 2009)",
  "test_system": "RmlC (dTDP-4-dehydrorhamnose 3,5-epimerase) and RmlD (dTDP-4-dehydrorhamnose reductase), coupled enzyme assay",
  "assay": "RmlC and RmlD coupled enzyme inhibitors, primary screen, biochemical, 384-well, compound mixtures, retest (AID 1532)",
  "conditions": "384-well mixture HTS, at 5.5 µM, stronger effect = higher value",
  "key": {"[1]": {"conditions": "measured here: mean retest inhibition"}},
  "note": "The whole screen tested about 110,000 compounds, of which about 420 (0.38%) were called active. Rule as the data show it: active = inhibition above about 30% (passing the limit was not always enough); inconclusive = no clear call, values can overlap the other calls. Only a selection was taken, and actives are over-represented in it overall.",
  "data": [
    {"compound": "CCO[C@@H]1OC(C(=O)N2CCOCC2)=C[C@H](C)[C@H]1CCCO", "values": [
      {"measurement": "inhibition", "value": "-9.82% (inactive)"}
    ]},
    {"compound": "CCCCN1C(N)=NC[C@@H]1Cc1ccccc1", "values": [
      {"measurement": "inhibition", "value": "-9.09% (inactive)"}
    ]},
    {"compound": "COc1ccc(C2/C=C\\CN(CC(C)C)CC(=O)N2Cc2ccc(F)cc2)cc1", "note": "(stereo not given)", "values": [
      {"measurement": "inhibition", "value": "-6.08% (inactive)"}
    ]},
    {"compound": "CC1(C)CC[C@]2(C(=O)O)CC[C@]3(C)C(=CCC4[C@@]5(C)CC[C@H](O)C(C)(C)C5[C@H](O)C[C@]43C)[C@@H]2C1", "note": "(stereo not given in full)", "values": [
      {"measurement": "inhibition", "value": "-10.3% (inactive)"}
    ]},
    {"compound": "O=C(NCc1ccccc1)c1onc(CSc2ccncc2)c1C(=O)NCc1ccccc1", "values": [
      {"measurement": "inhibition", "value": "2.05% (inactive)"}
    ]},
    {"compound": "Cc1ccc(-c2cc(=O)c3ccc(F)cc3[nH]2)cc1", "values": [
      {"measurement": "inhibition", "value": "-13.2% (inactive)"}
    ]},
    {"compound": "CN1CCCc2cc(C#N)c(=O)[nH]c21", "values": [
      {"measurement": "inhibition", "value": "48.2% (active)"},
      {"measurement": "inhibition", "setting": "[1]", "value": 113, "unit": "%"}
    ]},
    {"compound": "CCCC[C@@H]1CN=C(N)N1CCc1cccc(F)c1", "values": [
      {"measurement": "inhibition", "value": "4.76% (inactive)"}
    ]},
    {"compound": "CC(C)CC(CO)N1CCN(C(=O)c2ccc(Cl)cc2Cl)CCC1=O", "note": "(stereo not given)", "values": [
      {"measurement": "inhibition", "value": "-11.9% (inactive)"}
    ]},
    {"compound": "CC(=O)n1cc([C@@H]2C=C(C(=O)N3CCN(Cc4ccc5c(c4)OCO5)CC3)O[C@H](OCc3ccc(CO)cc3)C2)c2ccccc21", "values": [
      {"measurement": "inhibition", "value": "5.68% (inactive)"}
    ]},
    {"compound": "CC1=C(N2CCN(c3ncccn3)CC2)CCC1=O", "values": [
      {"measurement": "inhibition", "value": "12.7% (inactive)"}
    ]},
    {"compound": "COC(C[C@@H]1O[C@@H]1C(=O)[C@@H](C)OCc1ccccc1)OC", "values": [
      {"measurement": "inhibition", "value": "13.7% (inactive)"}
    ]},
    {"compound": "CC1(C)C=C2[C@H]3CC[C@@H]4[C@@]5(C)CCC(=O)C(C)(C)[C@@H]5CC[C@@]4(C)[C@]3(C)CC[C@@]2(C(=O)O)CC1", "values": [
      {"measurement": "inhibition", "value": "9.38% (inactive)"}
    ]},
    {"compound": "C#CCOCCOCCOCCNc1nc(N2CCN(C(=O)[C@H](CCC(=O)O)n3cc(C(N)CO)nn3)CC2)nc(N2CCN(C(=O)[C@H](CCCCN)n3cc(C(N)CC(C)C)nn3)CC2)n1", "note": "(stereo not given in full)", "values": [
      {"measurement": "inhibition", "value": "12.9% (inactive)"}
    ]},
    {"compound": "C#CCOCCOCCOCCNc1nc(N2CCN(C(=O)[C@H](CCC(=O)O)n3cc(C(N)CO)nn3)CC2)nc(N2CCN(C(=O)[C@H](CCCCN)n3cc(C(N)[C@H](C)CC)nn3)CC2)n1", "note": "(stereo not given in full)", "values": [
      {"measurement": "inhibition", "value": "2.59% (inactive)"}
    ]},
    {"compound": "O=C1CC2(CCCC2)Oc2ccc(Cl)cc21", "values": [
      {"measurement": "inhibition", "value": "2.74% (inactive)"}
    ]},
    {"compound": "COc1ccc(-c2csc(N3CCN(Cc4ccc5c(c4)OCO5)CC3)n2)cc1", "values": [
      {"measurement": "inhibition", "value": "25.8% (inactive)"}
    ]},
    {"compound": "O=C(NCc1cc(C(F)(F)F)cc(C(F)(F)F)c1)C1CC(c2cccc(F)c2)=NO1", "note": "(stereo not given)", "values": [
      {"measurement": "inhibition", "value": "2.58% (inactive)"}
    ]},
    {"compound": "CCN1C(=O)N[C@@H](c2ccccc2)[C@H](C(C)=O)[C@H]1C", "values": [
      {"measurement": "inhibition", "value": "-8.96% (inactive)"}
    ]},
    {"compound": "O=C1N[C@H](Cc2ccccc2)C(=O)N[C@H]1Cc1cn(S(=O)(=O)c2ccccc2)c2ccccc12", "values": [
      {"measurement": "inhibition", "value": "-14.5% (inactive)"}
    ]},
    {"compound": "COc1ccc2c(c1)CCNC2Cc1ccc(OC)c(O)c1", "note": "(stereo not given)", "values": [
      {"measurement": "inhibition", "value": "-40.5% (inactive)"}
    ]},
    {"compound": "C#CCOCCOCCOCCNc1nc(N2CCN(C(=O)[C@H](Cc3ccc(O)cc3)n3cc(C(N)CC(C)C)nn3)CC2)nc(N2CCN(C(=O)[C@H](CCC(=O)O)n3cc(C(N)[C@H](C)CC)nn3)CC2)n1", "note": "(stereo not given in full)", "values": [
      {"measurement": "inhibition", "value": "7.73% (inactive)"}
    ]},
    {"compound": "C#CCOCCOCCOCCNc1nc(N2CCN(C(=O)[C@H](CCC(=O)O)n3cc(C(N)CO)nn3)CC2)nc(N2CCN(C(=O)[C@H](Cc3ccc(O)cc3)n3cc(C(N)[C@H](C)CC)nn3)CC2)n1", "note": "(stereo not given in full)", "values": [
      {"measurement": "inhibition", "value": "7.3% (inactive)"}
    ]},
    {"compound": "NC(N)=NCCCc1cn(CC(=O)N2CCNCC2)nn1", "values": [
      {"measurement": "inhibition", "value": "-8.74% (inactive)"}
    ]},
    {"compound": "Cc1nc(C(=O)Nc2ccc(Cl)cc2)sc1C1(C)CC(c2ccccc2)=NO1", "note": "(stereo not given)", "values": [
      {"measurement": "inhibition", "value": "7.11% (inactive)"}
    ]},
    {"compound": "CN(C(=O)c1ccccn1)c1nnc(-c2ccccn2)s1", "values": [
      {"measurement": "inhibition", "value": "73.7% (active)"},
      {"measurement": "inhibition", "setting": "[1]", "value": 110, "unit": "%"}
    ]},
    {"compound": "COC(C[C@@H](O)[C@H](C)[C@H](O)COCc1ccccc1)OC", "values": [
      {"measurement": "inhibition", "value": "2.05% (inactive)"}
    ]},
    {"compound": "COC(C/C=C/C(=O)[C@@H](C)OCc1ccccc1)OC", "values": [
      {"measurement": "inhibition", "value": "9.13% (inactive)"}
    ]},
    {"compound": "CC(NC(=O)Nc1ccccc1)C(c1cccs1)N1CCN(c2ccccc2)CC1", "note": "(stereo not given)", "values": [
      {"measurement": "inhibition", "value": "10.1% (inactive)"}
    ]},
    {"compound": "COP1(=O)C[C@@H](O)[C@@H](O)[C@@H](COCc2ccccc2)O1", "note": "(stereo not given in full)", "values": [
      {"measurement": "inhibition", "value": "11.1% (inactive)"}
    ]},
    {"compound": "C[C@@H]1CC[C@]2(O[C@@H](CCO)C[C@H](O)[C@H]2O)O1", "values": [
      {"measurement": "inhibition", "value": "-20.2% (inactive)"}
    ]},
    {"compound": "CNC(=O)c1cc2c(ccc3ccccc32)oc1=N", "values": [
      {"measurement": "inhibition", "value": "52.7% (active)"},
      {"measurement": "inhibition", "setting": "[1]", "value": 155, "unit": "%"}
    ]},
    {"compound": "CCOC(=O)c1sc(NC(=O)CSc2nc3c(c(=O)n2-c2ccccc2)SCC3)c(C(=O)OCC)c1C", "values": [
      {"measurement": "inhibition", "value": "-104% (inactive)"}
    ]},
    {"compound": "COc1ccc(OC)c2[nH]c(=O)c(CCNC(=O)C(C)(C)C)cc12", "values": [
      {"measurement": "inhibition", "value": "8.84% (inactive)"}
    ]},
    {"compound": "CC(C)[C@@H]1NC(=O)c2cc([N+](=O)[O-])cc(I)c2NCCC[C@@H](C(=O)NC(CC(=O)O)C(N)=O)NC(=O)[C@H](CO)NC1=O", "note": "(stereo not given in full)", "values": [
      {"measurement": "inhibition", "value": "-19.9% (inactive)"}
    ]},
    {"compound": "COC(=O)C1=C(C(=O)OC)[C@@H]2N(C)c3ccccc3[C@@]23C[C@@H](C(=O)OC)N(C(C)=O)C3=N1", "values": [
      {"measurement": "inhibition", "value": "1.9% (inactive)"}
    ]},
    {"compound": "CC(=O)Nc1sc2c(c1C(c1cccc(F)c1)N1CCN(CCO)CC1)CCCC2", "note": "(stereo not given)", "values": [
      {"measurement": "inhibition", "value": "-13.5% (inactive)"}
    ]},
    {"compound": "COCc1cc(=O)[nH]c2cc(NC(=O)C(F)(F)F)c(C)cc12", "values": [
      {"measurement": "inhibition", "value": "39.2% (active)"},
      {"measurement": "inhibition", "setting": "[1]", "value": 46.2, "unit": "%"}
    ]},
    {"compound": "O=c1oc2cc(O)ccc2cc1-c1ccc(F)cc1", "values": [
      {"measurement": "inhibition", "value": "136% (active)"},
      {"measurement": "inhibition", "setting": "[1]", "value": 118, "unit": "%"}
    ]},
    {"compound": "O=C(O)C1=C[C@H](c2cccs2)C[C@H](OCCCCO)O1", "values": [
      {"measurement": "inhibition", "value": "5.69% (inactive)"}
    ]},
    {"compound": "C#CCOCCOCCOCCNc1nc(N2CCN(C(=O)C([C@@H](C)CC)n3cc(C(N)COC(=O)C(F)(F)F)nn3)CC2)nc(N2CCN(C(=O)[C@H](Cc3ccc(O)cc3)n3cc(C(N)[C@H](C)CC)nn3)CC2)n1", "note": "(stereo not given in full)", "values": [
      {"measurement": "inhibition", "value": "-15.9% (inactive)"}
    ]},
    {"compound": "COc1ccc(COCCN2CCN(S(=O)(=O)c3ccccc3)CCC2=O)cc1", "values": [
      {"measurement": "inhibition", "value": "2.31% (inactive)"}
    ]},
    {"compound": "COC(=O)CCCC1=CC2=CC(=O)C(C)(OC(=O)c3cccs3)C(=O)C2=CN1c1cccc(C#N)c1", "note": "(stereo not given)", "values": [
      {"measurement": "inhibition", "value": "-9.55% (inactive)"}
    ]},
    {"compound": "COc1cc(OC)c2ccc(=O)oc2c1C(CCN1CCN(c2ccccc2)CC1)c1ccc2c(c1)OCO2", "note": "(stereo not given)", "values": [
      {"measurement": "inhibition", "value": "-3.48% (inactive)"}
    ]},
    {"compound": "N#CCc1c(C#N)c(N)nc(N2CCCC2)c1C#N", "values": [
      {"measurement": "inhibition", "value": "14.6% (inactive)"}
    ]},
    {"compound": "Cc1ccc(NC(=O)N2CCSc3ccccc32)cc1", "values": [
      {"measurement": "inhibition", "value": "-8.05% (inactive)"}
    ]},
    {"compound": "C=CC1C(OC2OC(CO)C(O)C(O)C2O)OC=C(C(=O)OC)C1CC1CC(=O)CC(CC(=O)CCc2ccc(O)cc2)O1", "note": "(stereo not given)", "values": [
      {"measurement": "inhibition", "value": "3.85% (inactive)"}
    ]},
    {"compound": "COC(C[C@H](O)CC(=O)[C@@H](C)OCc1ccccc1)OC", "values": [
      {"measurement": "inhibition", "value": "5.9% (inactive)"}
    ]},
    {"compound": "CC(=O)Nc1cccc(-c2cnc3ccccc3n2)c1", "values": [
      {"measurement": "inhibition", "value": "13.8% (inactive)"}
    ]},
    {"compound": "CCn1c(=N)c(S(=O)(=O)c2ccc(F)cc2)cc2c(=O)n3ccccc3nc21", "values": [
      {"measurement": "inhibition", "value": "-13.4% (inactive)"}
    ]}
  ]
}
